Luc counter – blocks Kinase-Glo luciferase, a counter-screen artifact. Q27757. Kinase-Glo luciferase, ATP luminescence, 8 min. Potency, µM (titrated, usually from 38.3 µM), inactives show top-dose activity change, negative = inhibition, hits mostly inhibitors. AID 1379. 0.28% of 200,000 active; note: % is set by controls: 0 for no effect and ±100 for the full control effect; nearly all actives have a fitted effect of over 60% in size
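Luminescence was the read-out, taken after 8-minute incubation at ambient temperature. Luciferase turned over luciferin with 10 uM ATP in imidazole pH 7.2 buffer containing KCl, MgCl2, Tween 20 and BSA.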
SMN2 splice enh – enhancers of SMN2 splice variant expression | Potency, µM (titrated, usually from 46.1 µM), inactives show top-dose activity change, positive = activation, actives largely listed as activators | 2.8% of 210,000 active | HEK293 SMN2-luciferase splicing reporter, luminescence, 30-36 h | AID 1458; note: % of control where 0% means no effect; nearly all actives have a fitted effect of over 55% in size
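HEK293 cells carry an SMN2 […]–luciferase reporter in which exon 7 inclusion puts luciferase in frame. Cells were plated 10-12 h before compound addition, then incubated 30-36 h at 37C. ONE-Glo luminescence was read; sodium butyrate at 4.5 mM final served as control.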
ELG1 genotox – induces genotoxicity in HEK293T cells with luciferase-tagged ELG1; 1.3% of 330,000 active; Potency, µM (doses to about 46 µM), for the others: top-dose activity change, positive = activation, most hits filed as activators; HEK293T ELG1-luciferase reporter, luminescence, 16 h; note: % of control where 0% means no effect; nearly all actives have a fitted effect of over 60% in size
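After overnight (16 hr) compound treatment at 37 °C, ELG1-luciferase HEK293T cells were lysed with ONE-Glo; luminescence quantified 30 min later at room temperature.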
NPC1 prom act – activators of NPC1 promoter; 2.4% of 320,000 active; Potency, µM (highest dose often 9.22 µM), without a hit: at the highest dose activation, usual class: activators; AID 485313; Huh7 NPC1 promoter luciferase reporter, 24 h; note: % of control where 0% means no effect; nearly all actives have a fitted effect of over 60% in size
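Compounds in DMSO were transferred onto Huh7 NPC1-luciferase reporter cells pre-incubated 2 h; after 24 h at 37 °C, Amplite reagent was dispensed and luminescence recorded 10 min later.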
FLuc counter – firefly luciferase modulation, counter-screen for miR-21 project; purified FLuc, Km substrates, luminescence inhibition; AID 588342; P08659; 6.9% of 360,000 active; Potency, µM (doses to about 57.5 µM), for the others: at the highest dose activity change, negative = inhibition, usual class: inhibitors;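 note: plate controls were vehicle for no effect and reference inhibitor for full effect; nearly all actives have a fitted effect of over 55% in size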
Target sequence (P08659 whole entry, looked up): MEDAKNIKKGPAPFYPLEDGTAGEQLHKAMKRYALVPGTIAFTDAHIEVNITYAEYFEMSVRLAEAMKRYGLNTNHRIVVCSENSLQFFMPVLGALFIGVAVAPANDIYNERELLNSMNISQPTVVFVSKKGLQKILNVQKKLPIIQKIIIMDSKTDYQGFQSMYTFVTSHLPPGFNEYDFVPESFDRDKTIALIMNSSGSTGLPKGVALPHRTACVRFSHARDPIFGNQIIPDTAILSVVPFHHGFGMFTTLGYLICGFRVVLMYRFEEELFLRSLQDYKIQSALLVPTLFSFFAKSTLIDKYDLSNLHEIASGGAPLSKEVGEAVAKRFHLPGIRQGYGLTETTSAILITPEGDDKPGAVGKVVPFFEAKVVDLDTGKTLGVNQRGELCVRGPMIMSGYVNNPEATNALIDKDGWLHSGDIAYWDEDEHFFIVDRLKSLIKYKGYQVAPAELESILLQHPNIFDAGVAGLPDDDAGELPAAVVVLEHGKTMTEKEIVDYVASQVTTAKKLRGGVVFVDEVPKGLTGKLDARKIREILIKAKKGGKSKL
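Purified P. pyralis luciferase, 10 nM final, with Km-level 10 uM D-luciferin and 10 uM ATP in 50 mM Tris acetate pH 7.5, 10 mM Mg acetate, 0.01% Tween-20, 0.05% BSA; 6-point qHTS titration about 60 µM downward; luminescence read.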
Rab9 promoter act – activators of Rab9 promoter. Huh7 Rab9 promoter-luciferase reporter, luminescence, 24 h. Potency, µM (top dose mostly 9.22 µM), inactives show at the top dose activation, negative = inhibition, hits mostly activators. 2.8% of 320,000 active. AID 485297; note: % of control where 0% means no effect; nearly all actives have a fitted effect of over 60% in size
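Huh7 cells stably carrying Rab9 promoter–luciferase reporter, plated 1500 cells/well, compound added after 2 h and incubated 24 h at 37 °C; luciferase luminescence then read after 10 min with detection reagent.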
* marks the source's active call; other numbers are inactive results; ? = inconclusive; . = no result given; [ ] = remark or other dose. Hits are enriched below; roughly 7.5% of the tested compounds scored in any of these assays. Calls come from the whole dose curve; as a rule, active = well fitted curve in the direction sought with a large enough effect; inconclusive = small, poorly fitted or top-dose-only effect, or another doubt; inactive = no such curve, though single readings can be large; an effect the other way counts as inactive or inconclusive. Potency is the fitted concentration of half-maximal effect.

SMILES	Luc counter	SMN2 splice enh	ELG1 genotox	NPC1 prom act	FLuc counter	Rab9 promoter act
Cc1ccc(CN2C(=O)N/C(=C\c3ccc(-c4ccc(C(=O)O)cc4C)o3)C2=O)cc1	.	.	-1.8%	-1.1%	0.9%	-6.0%
CC1=NN(c2ccc(Cl)cc2)C(=O)C1	6.7%	-6.5%	-5.4%	0.3%	-2.4%	7.6%
Oc1ccc(C=Nc2cccc3ccccc23)c(O)c1	.	.	-1.5%	-2.0%	-0.9%	16.2%
O=C(NC(=S)Nc1ccc2c(c1)C(=O)c1ccccc1C2=O)c1ccc(F)cc1	-6.8%	11.2µM*	?	?	16.9µM*	?
Cc1c(C)c(C)c2[nH]c(-c3ccc4c(c3)OCO4)nc2c1C	.	.	-10.1%	18.8%	4.78µM*	17.3%
COc1ccc(C(=O)NNC(=S)NC(=O)/C=C/c2cccs2)cc1	?	.	20.6µM*	3.55µM*	2.69µM*	3.55µM*
O=C(COC(=O)c1ccccc1SCC(=O)N1CCCC1)NCc1ccccc1	.	.	-3.6%	-4.3%	?	-0.3%
CC1=NNC(=O)C1CC(=O)N/N=C/C(Br)=C/c1ccccc1 (configuration not stated)	.	.	0.0%	-2.0%	-4.7%	-2.7%
Cc1ccc(NC2=Nc3ccccc3CC2)cc1	-13.9%	11.9%	0.731µM*	0.398µM*	1.9µM*	0.398µM*
O=c1nc(N/N=C/C=C/c2ccccc2)cn[nH]1	.	.	2.06µM*	0.501µM*	4.78µM*	0.355µM*
CCOc1ccc2nc(NC(=S)NCc3ccccc3)sc2c1	-3.1%	-7.6%	14.4%	9.1%	-12.5%	12.3%
CC(=O)Nc1nc2ccccc2[nH]1	-2.1%	20.4%	0.1%	-5.0%	-1.1%	0.1%
CN(c1cccc(NC(=O)c2ccc(C(C)(C)C)cc2)c1)S(C)(=O)=O	-0.4%	.	-16.4%	10.6%	0.477µM*	?
Cc1ccc(C)c(N2CCN(C(=O)c3cc4c(=O)n(Cc5cccnc5)ccc4nc3C)CC2)c1	.	.	.	.	-1.1%	.
Cn1cccc1CC(=O)N/N=C/C=C/c1ccco1	-3.5%	?	2.4%	12.7%	?	-3.6%
COc1ccc2c(c1)CCc1c-2nc2ccccc2c1N1CCOCC1	.	.	4.3%	1.4%	5.36µM*	17.4%
CCSc1nnc(NC(=O)c2ccccc2C)s1	-7.3%	10µM*	?	?	23.9µM*	2.51µM*
Cc1cccn2c(=O)cc(COc3ccc(NC(=O)c4cccc(F)c4)cc3)nc12	.	.	.	.	-6.5%	.
CCN(C(=O)CN1C(=O)S/C(=C\c2cccc(OC)c2)C1=O)C1CCS(=O)(=O)C1 (configuration not stated)	.	.	3.5%	-16.4%	?	1.8%
Cc1ccc(C(=O)/C=C/Nc2ccccc2C(N)=O)cc1	11.2µM*	0.708µM*	6.51µM*	0.631µM*	0.135µM*	0.316µM*
CC1=NN(c2ccccc2)C(=O)/C1=C\c1cc(C)n(-c2cccnc2)c1C	.	.	9.3%	-5.3%	2.69µM*	-6.9%
Nc1c(-c2ccc(Cl)cc2)cnn1-c1cccc(C(F)(F)F)c1	-1.1%	-11.0%	6.5%	?	?	?
O=c1c(-c2nc3ccccc3s2)cccn1Cc1ccc(Cl)cc1	-7.7%	-20.0%	?	22.2%	13.5µM*	?
CN(CC(=O)Nc1cccc(F)c1)C(=O)CCCNC(=O)c1ccc(Cl)cc1	.	.	13.2%	?	12µM*	?
O=C1c2ccccc2NC(c2ccc3c(c2)OCCO3)N1c1ccc2c(c1)OCCO2 (configuration not stated)	-4.9%	3.55µM*	2.06µM*	1µM*	10.7µM*	1.58µM*
SMILES	Luc counter	SMN2 splice enh	ELG1 genotox	NPC1 prom act	FLuc counter	Rab9 promoter act
COc1cc(/C=N/NC(=O)c2cccc([N+](=O)[O-])c2)ccc1OCc1ccc(C)cc1	-5.4%	?	?	-3.9%	21.3µM*	-0.4%
CCn1c(-c2sc(-c3ccccc3)nc2C)n[nH]c1=S	-1.6%	4.7%	0.1%	2.4%	-9.0%	-1.8%
COc1cccc(NC(=O)Nc2ccc3nc(N4CCN(C)CC4)cc(C)c3c2)c1	.	.	.	.	12µM*	.
Cc1cccc(C(=O)Nc2ccn(C)n2)c1	.	.	?	?	?	2.51µM*
CCCN1C(=O)c2cc(C(=O)NC3CCCCCC3)ccc2C1O (configuration not stated)	1.5%	10µM*	9.2µM*	2µM*	13.5µM*	2.24µM*
Cc1cc(C(=O)N2CCN(S(C)(=O)=O)CC2)sc1-c1ccccc1	-8.1%	-13.6%	5.9%	-3.2%	6.5%	-4.2%
OCC1NCC(O)C(O)C1O (configuration not stated)	0.0%	13.5%	.	4.4%[46.1 µM]	.	2.4%[46.1 µM]
O=C(COc1ccc(Cl)cc1Cl)N/N=C/c1cccnc1	.	.	-1.3%	1.7%	-19.2%	9.6%
Cc1ccccc1-c1nc(CS(=O)(=O)CC(=O)N2CCOCC2)c(C)o1	.	.	3.1%	-2.5%	-0.9%	-0.3%
CC(=O)N1CCc2c(sc3c2c(=O)n(-c2ccc(C)cc2)c(=O)n3Cc2ccccc2C)C1	.	15.1%	.	.	-7.9%	.
O=C(CSc1n[nH]c(=O)n1Cc1ccco1)c1ccc2c(c1)OCCO2	.	.	?	28.6%	15.1µM*	?
O=C(O)c1cc(-c2ccc3ccccc3n2)nc2ccccc12	.	.	?	?	0.601µM*	2.82µM*
O=C(N=Nc1c(O)[nH]c2ccccc12)c1cc(-c2cccs2)[nH]n1	.	.	1.7%	?	12µM*	16.7%
COC(=O)CC1C(=O)NCCN1C(=O)CSc1nnc(Nc2ccc(C)cc2)s1 (configuration not stated)	-3.7%	4.9%	7.2%	0.5%	16.9µM*	2.0%
CC1Sc2ccc(C(=O)O)cc2NC1=O (configuration not stated)	25.3%	-24.8%	-0.1%	-0.6%	1.3%	-2.9%
S=C(Cc1cccnc1)N1CCOCC1	-0.8%	1.5%	1.8%	-1.4%	-1.0%	-4.3%
C[C@H](NC(N)=O)C(=O)Nc1ccc(OCc2ccccc2)cc1	0.1%	15.8µM*	13.6%	?	?	3.55µM*
Cn1ccnc1SCC(=O)c1cc2ccccc2o1	8.5%	2.7%	?	?	9.53µM*	?
Cc1ccc(N2C(=O)c3n[nH]c(C)c3C2c2ccco2)cc1 (configuration not stated)	0.9%	?	?	?	8.49µM*	22.7%
COc1cccc(C(=O)Nc2nc3c(s2)CN(C)CC3)c1	-22.2%	11.1%	18.1%	?	19µM*	?

High-throughput results from PubChem BioAssay.
